Laboratory results published in ChEMBL document CHEMBL1961873, “Compounds: GSK PKIS; Assays: Nanosyn kinase panel” (2012).

Tests used:
[1] = target: Sphingosine kinase 1 (Homo sapiens) (UniProt Q9NYA1); conditions: at 1 µM;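 note: mean SPHK1 inhibition value reported from the GSK PKIS kinase panel screen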
[2] = target: T1, Sphingosine kinase 2 (Homo sapiens) (UniProt Q9NRA0); conditions: at 0.1 µM
T1 sequence (whole entry): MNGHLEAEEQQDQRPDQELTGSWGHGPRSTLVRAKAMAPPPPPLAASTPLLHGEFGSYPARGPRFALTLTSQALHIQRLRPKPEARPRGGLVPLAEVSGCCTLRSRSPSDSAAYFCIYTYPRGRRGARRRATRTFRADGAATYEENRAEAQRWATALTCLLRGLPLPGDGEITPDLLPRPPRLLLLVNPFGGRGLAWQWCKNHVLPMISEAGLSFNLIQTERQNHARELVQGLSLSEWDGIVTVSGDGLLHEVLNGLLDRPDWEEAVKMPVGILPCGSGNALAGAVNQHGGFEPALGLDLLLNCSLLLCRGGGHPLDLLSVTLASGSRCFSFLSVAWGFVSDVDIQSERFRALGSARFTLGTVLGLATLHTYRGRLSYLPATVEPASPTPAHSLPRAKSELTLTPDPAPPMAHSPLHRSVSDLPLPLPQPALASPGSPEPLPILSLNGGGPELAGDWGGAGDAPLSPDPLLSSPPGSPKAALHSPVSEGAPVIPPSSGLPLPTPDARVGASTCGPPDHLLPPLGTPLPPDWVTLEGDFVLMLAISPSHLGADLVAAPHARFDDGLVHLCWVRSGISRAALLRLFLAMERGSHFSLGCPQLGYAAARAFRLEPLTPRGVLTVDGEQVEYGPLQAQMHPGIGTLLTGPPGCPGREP

[3] = target: T1, Sphingosine kinase 2 (Homo sapiens); conditions: at 1 µM
[4] = target: Casein kinase II subunit alpha (Homo sapiens) (UniProt P68400); conditions: at 0.1 µM
Sequence of Casein kinase II subunit alpha (Homo sapiens) (P68400 whole entry, looked up): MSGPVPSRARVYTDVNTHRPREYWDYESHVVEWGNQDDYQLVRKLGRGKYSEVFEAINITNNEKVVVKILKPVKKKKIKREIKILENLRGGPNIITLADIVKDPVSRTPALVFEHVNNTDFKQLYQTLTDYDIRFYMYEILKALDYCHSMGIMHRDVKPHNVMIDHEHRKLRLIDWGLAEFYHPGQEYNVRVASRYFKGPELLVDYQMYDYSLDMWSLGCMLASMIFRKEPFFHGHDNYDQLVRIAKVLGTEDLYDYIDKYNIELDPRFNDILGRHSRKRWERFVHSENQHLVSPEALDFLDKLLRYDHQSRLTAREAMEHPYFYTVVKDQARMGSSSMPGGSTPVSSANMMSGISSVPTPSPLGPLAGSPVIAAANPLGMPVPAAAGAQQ

[5] = target: Casein kinase II subunit alpha (Homo sapiens) (UniProt P68400); conditions: at 1 µM
[6] = target: T2, Inhibitor of nuclear factor kappa-B kinase subunit alpha (Homo sapiens) (UniProt O15111); conditions: at 0.1 µM
T2 sequence (whole entry): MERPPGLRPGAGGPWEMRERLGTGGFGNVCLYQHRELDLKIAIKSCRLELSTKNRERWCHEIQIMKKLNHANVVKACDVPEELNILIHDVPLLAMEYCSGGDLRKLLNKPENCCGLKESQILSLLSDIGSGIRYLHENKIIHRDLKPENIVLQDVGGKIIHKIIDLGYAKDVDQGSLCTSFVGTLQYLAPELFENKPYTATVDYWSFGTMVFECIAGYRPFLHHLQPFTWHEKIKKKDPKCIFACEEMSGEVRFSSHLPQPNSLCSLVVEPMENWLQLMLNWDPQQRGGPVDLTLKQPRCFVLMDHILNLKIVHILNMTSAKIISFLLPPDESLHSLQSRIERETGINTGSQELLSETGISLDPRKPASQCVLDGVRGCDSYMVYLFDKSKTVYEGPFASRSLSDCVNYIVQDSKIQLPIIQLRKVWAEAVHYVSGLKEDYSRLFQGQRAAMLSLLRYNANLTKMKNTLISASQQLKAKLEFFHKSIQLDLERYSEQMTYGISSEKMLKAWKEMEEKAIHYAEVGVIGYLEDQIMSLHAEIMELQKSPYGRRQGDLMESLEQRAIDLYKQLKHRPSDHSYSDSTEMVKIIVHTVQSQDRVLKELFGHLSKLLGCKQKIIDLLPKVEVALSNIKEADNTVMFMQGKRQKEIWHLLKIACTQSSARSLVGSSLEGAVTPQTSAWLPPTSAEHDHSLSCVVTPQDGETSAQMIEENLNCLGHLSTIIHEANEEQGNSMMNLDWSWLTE

[7] = target: T2, Inhibitor of nuclear factor kappa-B kinase subunit alpha (Homo sapiens); conditions: at 1 µM
[8] = target: T3, Inhibitor of nuclear factor kappa-B kinase subunit beta (Homo sapiens) (UniProt O14920); conditions: at 0.1 µM
T3 sequence (whole entry): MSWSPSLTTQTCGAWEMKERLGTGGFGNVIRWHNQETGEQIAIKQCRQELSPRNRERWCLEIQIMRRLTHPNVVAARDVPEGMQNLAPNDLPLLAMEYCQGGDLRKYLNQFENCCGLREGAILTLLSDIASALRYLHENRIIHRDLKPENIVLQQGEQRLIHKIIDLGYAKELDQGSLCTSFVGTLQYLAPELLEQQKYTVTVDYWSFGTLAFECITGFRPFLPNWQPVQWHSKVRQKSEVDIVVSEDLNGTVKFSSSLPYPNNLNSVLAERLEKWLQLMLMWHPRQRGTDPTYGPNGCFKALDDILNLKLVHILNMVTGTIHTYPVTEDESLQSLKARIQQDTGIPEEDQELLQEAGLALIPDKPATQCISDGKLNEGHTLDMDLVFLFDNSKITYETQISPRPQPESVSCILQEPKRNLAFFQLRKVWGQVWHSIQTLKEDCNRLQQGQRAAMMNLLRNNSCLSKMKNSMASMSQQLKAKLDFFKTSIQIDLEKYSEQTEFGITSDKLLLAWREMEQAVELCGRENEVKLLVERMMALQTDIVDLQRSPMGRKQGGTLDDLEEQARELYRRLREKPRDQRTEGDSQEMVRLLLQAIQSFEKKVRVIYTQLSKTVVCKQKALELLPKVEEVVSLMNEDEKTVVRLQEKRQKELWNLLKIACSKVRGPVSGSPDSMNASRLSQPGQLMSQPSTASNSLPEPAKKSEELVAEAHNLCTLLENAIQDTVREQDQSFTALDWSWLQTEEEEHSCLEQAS

[9] = target: T3, Inhibitor of nuclear factor kappa-B kinase subunit beta (Homo sapiens); conditions: at 1 µM
[10] = target: T4, Inhibitor of nuclear factor kappa-B kinase subunit epsilon (Homo sapiens) (UniProt Q14164); conditions: at 0.1 µM;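 note: mean inhibition of IKKε reported, from the GSK PKIS dataset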
T4 sequence (whole entry): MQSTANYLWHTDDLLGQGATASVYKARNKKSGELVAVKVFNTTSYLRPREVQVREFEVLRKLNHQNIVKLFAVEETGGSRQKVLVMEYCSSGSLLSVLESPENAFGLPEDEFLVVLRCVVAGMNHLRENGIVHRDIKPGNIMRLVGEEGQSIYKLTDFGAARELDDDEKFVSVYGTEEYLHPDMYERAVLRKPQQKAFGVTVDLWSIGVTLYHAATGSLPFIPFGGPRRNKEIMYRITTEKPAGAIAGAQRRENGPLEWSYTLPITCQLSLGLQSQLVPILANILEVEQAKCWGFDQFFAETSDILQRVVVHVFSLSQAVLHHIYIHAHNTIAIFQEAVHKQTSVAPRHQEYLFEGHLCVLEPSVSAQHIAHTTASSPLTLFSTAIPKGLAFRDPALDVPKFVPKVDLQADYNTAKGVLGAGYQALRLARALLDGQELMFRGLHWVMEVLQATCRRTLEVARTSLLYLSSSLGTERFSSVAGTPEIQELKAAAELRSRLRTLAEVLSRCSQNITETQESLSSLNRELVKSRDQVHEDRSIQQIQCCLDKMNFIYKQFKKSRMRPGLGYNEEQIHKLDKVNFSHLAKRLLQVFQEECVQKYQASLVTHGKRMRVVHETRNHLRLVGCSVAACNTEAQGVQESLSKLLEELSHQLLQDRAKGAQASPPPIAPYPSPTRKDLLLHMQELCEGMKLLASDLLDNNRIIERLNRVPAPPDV

Sequence of Sphingosine kinase 1 (Homo sapiens) (Q9NYA1 whole entry): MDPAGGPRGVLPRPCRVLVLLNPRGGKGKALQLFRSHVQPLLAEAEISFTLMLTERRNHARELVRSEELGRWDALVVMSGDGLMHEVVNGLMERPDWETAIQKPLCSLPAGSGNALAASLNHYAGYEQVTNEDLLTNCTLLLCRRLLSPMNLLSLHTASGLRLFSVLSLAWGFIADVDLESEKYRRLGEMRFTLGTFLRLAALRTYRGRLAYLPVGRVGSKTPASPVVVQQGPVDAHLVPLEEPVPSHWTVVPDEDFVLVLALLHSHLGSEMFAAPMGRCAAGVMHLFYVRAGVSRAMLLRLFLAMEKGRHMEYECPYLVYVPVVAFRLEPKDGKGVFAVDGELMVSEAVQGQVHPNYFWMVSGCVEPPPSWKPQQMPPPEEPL

**Q.** Which results are given for CCn1c(-c2nonc2N)nc2cncc(C(=O)N3CCNCC3)c21?
**A.** inhibition [1]: -1.31%; inhibition [2]: 2.81%; inhibition [3]: 0.77%; inhibition [4]: 4.04%; inhibition [5]: 2.82%; inhibition [6]: 1.05%; inhibition [7]: 5.47%; inhibition [8]: 6.46%; inhibition [9]: 8.59%; inhibition [10]: 12.2%
